Measurements from article PMC4552634, “A New Set of Chemical Starting Points with Plasmodium falciparum Transmission-Blocking Potential for Antimalarial Drug Discovery” (PLoS ONE, 2015).
Out of some 13,000 compounds screened, about 3,200 (25%) showed an effect of 50% or more. The list shows a part of the results.

The compounds below were run on P. falciparum stage V gametocytes. Settings: 48 h, 5 µM; inhibitor.
Design: BacTiter-Glo ATP luminescence viability of purified stage V gametocytes in 384-well plates, per cent inhibition versus DMSO

Structure (SMILES) | % Inhibition [%]
O=C(Nc1ccccc1O)c1ccc(Oc2cccc(C(=O)Nc3ccccc3O)c2)cc1 [TCMDC-125220] | -89.02
COC(=O)c1ccc2nc(-c3cc(-c4cccc(-c5ccccc5)c4)cnc3N)[nH]c2c1 [TCMDC-135320] | -16.97
CN(C)CCOc1ccc(-c2cc(-c3ccncc3)c(-c3ccc(Cl)c(O)c3)o2)cc1 [TCMDC-141227] | 36.77
c1cc(CN2CCC(CCN3CCCCC3)CC2)cc(-c2csc(-c3nc4ccccc4[nH]3)c2)c1 [TCMDC-133919] | 95.43
CC(=O)N1CCC(C(=O)Nc2ccc(-c3cccc(-c4nc5ccc(C(F)(F)F)cc5[nH]4)c3)cc2)CC1 [TCMDC-132166] | -13.72
Cn1nc(-c2ccc(CNC3CCc4ccccc43)cc2)c2cnc(NCCN3CCCC3)nc21 (stereo not drawn) [TCMDC-135033] | 65.68
CCCNC(=O)c1ccc(N2CCC(c3ccccc3C)CC2)nc1 [TCMDC-134583] | 17.76
CC(C)C[C@@H]1C(=O)N[C@H](C2Cc3ccccc3C2)C(=O)N1[C@@H](C(=O)O)c1ccc(F)cc1F [TCMDC-138777] | -24.68
NOCCCCOc1ccc(Br)cc1 [TCMDC-131760] | 15.82
COc1ccc(N2CCN(c3nc(N)c4cc(OC)c(OC)cc4n3)CC2C)cc1 (stereo not drawn) [TCMDC-131887] | -85.18
CN(C)CCNCc1ccc(-c2ccc3c(Nc4ccc(Cl)cc4F)ccnc3c2)o1 [TCMDC-138391] | 96.42
CCN(CC)CCN(Cc1ccc(-c2ccc(Br)cc2)cc1)C(=O)Cn1c(CCc2cccc(F)c2F)nc(=O)c2ccccc21 [TCMDC-141305] | 51.66
Cc1ccc(CN2CCCN(Cc3cccc(NC(=O)c4cc5ccccc5s4)c3)CC2)cc1C [TCMDC-141879] | 80.31
Fc1ccc2nc(-c3cccc(-c4ccc(CNCCc5ccncc5)cc4)c3)[nH]c2c1 [TCMDC-132854] | 81.48
CCn1c(-c2nonc2N)nc2c(-c3cccc(NC(=O)Nc4ccc5c(c4)CCC5)c3)ncc(OCCCN)c21 [TCMDC-136191] | 95.55
O=C1C2=C(Nc3ccccc3SC2c2cccs2)c2ccccc21 (stereo not drawn) [TCMDC-124060] | -4.275
CC(C)c1nc2c(N)nc(N)nc2nc1N [TCMDC-141986] | 9.894
CC1(C)Cc2c(oc3ncn(CCn4cnc5oc6c(c5c4=N)CC(C)(C)SC6)c(=N)c23)CS1 [TCMDC-125795] | -5.815
C=C[C@H]1CN(CCCCCCC)CC[C@H]1C[C@@H](Cc1ccnc2ccc(OC)cc12)OC(=O)[C@](OC)(c1ccccc1)C(F)(F)F [TCMDC-139560] | 78.38
Cc1cc(-c2cc(-c3ccc(OCCN(C)C)cc3)[nH]c2-c2ccc3c(c2)CCC3=NO)ccn1 [TCMDC-141302] | 25.92
Cc1ccc(-c2nc3ccc(C(=O)NC4CCN(Cc5ccccc5)CC4)cc3[nH]2)cc1 [TCMDC-133073] | 5.058
Cc1cc(C(=O)OCC(=O)Nc2c(C)n(C)n(-c3ccccc3)c2=O)c(C)n1-c1ccc(F)cc1 [TCMDC-123794] | -8.44

Structure (SMILES) | % Inhibition [%]
COc1ccc2nccc([C@@H](O)CN3CCC(NC(=O)Cc4cc5ccccc5s4)CC3)c2c1 [TCMDC-141033] | -11.21
CCCc1cc(C(=O)N[C@@H](Cc2ccccc2)[C@H](O)CNC2CCOCC2)c(F)c(N2CCCCS2(=O)=O)c1 [TCMDC-135445] | 21.51
NC(=O)c1ccsc1NC(=O)CNC(c1ccc(F)cc1)c1cccs1 (stereo not drawn) [TCMDC-125036] | 5.053
CCCCCCN1CCC(NCc2cccc(-n3ccnc3)c2)CC1 [TCMDC-141664] | 11.65
N[C@@H](Cc1ccc(O)cc1)C(=O)NC(c1ccccc1)c1c(O)ccc2ccccc12 (stereo partly drawn) [TCMDC-141232] | 9.479
CC1CN(c2cnn(Cc3ccc(NC(=O)Nc4ccc(-c5ccccc5)cc4)cc3)c(=O)c2Cl)CC(C)N1 (stereo not drawn) [TCMDC-141940] | 80.37
CN(C(=O)Cc1ccc(Cl)c(Cl)c1)C1CCN(CCCCCNC(=O)/C=C/c2ccc(Cl)c(Cl)c2)CC1 [TCMDC-139986] | -22.66
COc1ccccc1-c1csc(C(=O)NCC2CCN(Cc3ccc(C(C)C)cc3)C2)c1 (stereo not drawn) [TCMDC-134510] | -33.71
O=C(NNC(=O)c1ccc(CCN2CCC(c3nc(COCC(F)(F)F)c(-c4ccc(F)cc4)o3)CC2)cc1)Nc1ccc(Oc2ccccc2)cc1 [TCMDC-131906] | -12.54
O=C(/C=C/c1ccc(Cl)c(Cl)c1)NCCCCCN1CCC(n2c(=O)[nH]c3ccccc32)CC1 [TCMDC-139330] | -42.06
COc1c(C2CCN(CCCCNC(=O)c3cc(-c4ccc(C#N)cc4)n[nH]3)CC2)ccc2c1CCCC2 [TCMDC-134659] | -32.94
CNCCNCc1cccc(-c2ccc(-c3nc4cc(C(F)(F)F)ccc4[nH]3)s2)c1.O=C(O)C(F)(F)F [TCMDC-132830] | 50.68
COc1ccc(CCNCC(O)COc2nccc3c(S(=O)(=O)N4CCCNCC4)cccc23)cc1OC (stereo not drawn) [TCMDC-132101] | 25.52
OCc1ccc(-c2cncc(Nc3ccc(F)c(Cl)c3)c2)cc1 [TCMDC-136671] | -20.21
COCc1ccc(CN2CCC(C(=O)Nc3ccc(-c4nc5ccccc5[nH]4)cc3)CC2)o1 [TCMDC-124678] | -40.1
CC=CCON1C(N)=NC(N)=NC1(C)C [TCMDC-131381] | 17.92
CC[C@H]1CN2CC[C@H]1C[C@H]2[C@H](O)c1cc(-c2ccccc2C)nc2ccc(OC)cc12 [TCMDC-141190] | 15.24
COc1ccc(CNc2ncc(-c3ccsc3)c(-c3nccs3)n2)cc1OC [TCMDC-125369] | 23.78
O=C(Cc1ccc[n+]([O-])c1)Nc1cccc(-c2cccc(-c3nc4cc(C(F)(F)F)ccc4[nH]3)c2)c1 [TCMDC-136990] | -75.57
Oc1ccccc1CN1CCC(CCOC(c2ccccc2)c2ccc(Cl)cc2)CC1 (stereo not drawn) [TCMDC-136039] | 23.64
CCc1sc(-c2cc(Cl)ccc2OC)nc1C(=O)NCCN1CCCCC1 [TCMDC-133716] | 70.94
Oc1ccc(Cl)cc1-c1cc(C(F)(F)F)nc(-c2ccccc2)n1 [TCMDC-123665] | 32.7

Structure (SMILES) | % Inhibition [%]
CCN(CC)CCN(Cc1ccc(-c2ccc(C(F)(F)F)cc2)cc1)C(=O)Cn1c(CCc2cccc(F)c2F)nc(=O)c2cccnc21 [TCMDC-141013] | 97.72
CCCc1cc(Cc2cnc(N)nc2N)c2cccnc2c1OC [TCMDC-138034] | 13.25
CCC(Cc1cnc2nc(N)nc(N)c2n1)c1ccc(C(=O)O)cc1 (stereo not drawn) [TCMDC-137331] | 24.52
Nc1n[nH]c(-c2ccccc2Nc2ccnc3cc(-c4nccs4)ccc23)n1 [TCMDC-138301] | 14.85
CN1CCN(c2ccnc3cc4c(cc23)N(C(=O)Nc2ccc(-c3ccncc3)c3ccccc23)CC4)CC1 [TCMDC-139371] | 4.895
CC(=O)N/N=C/[C@H](CCc1ccccc1)NC(=O)[C@H](CC(C)C)NC(=O)c1ccc(OCCN2CCOCC2)cc1 [TCMDC-135916] | 2.96
CCCCCCCN1CCC(CC(=O)Nc2ccnc3ccc(OC)cc23)C(CC)C1 (stereo not drawn) [TCMDC-139299] | -28.07
CC(=O)Nc1ccc(CN2CCc3ccc(NS(=O)(=O)c4cccc(OCc5ccc(Cl)cc5)c4)cc3CC2)s1 [TCMDC-132327] | 4.938
O=S(=O)(c1ccc(OCc2ccc(Cl)cc2)cc1)c1cc2c(cc1OCc1ccccc1)CCN(C1CCC1)CC2 [TCMDC-135998] | 60.24
COc1cc(NC(=O)c2cc([N+](=O)[O-])ccc2NC(=O)CNC2CCCC(C)C2C)cc(OC)c1 (stereo not drawn) [TCMDC-125300] | -31.14
NC(=O)c1cccc(C(=O)Nc2cccc(-c3cccc(-c4nc5ccc(F)cc5[nH]4)c3)c2)c1 [TCMDC-132198] | -10.48
COc1ccc(CNCc2ccc(-c3cccc(-c4nc5ccccc5[nH]4)c3)cc2)cc1.O=C(O)C(F)(F)F [TCMDC-132546] | 33.45
CCCCn1c(Sc2ccc(C#N)c([N+](=O)[O-])c2)nnc1-c1ccc(OC)cc1 [TCMDC-135583] | 19.44
CCN(CCCN1CCCCC1)c1cc(C)nc(Nc2cccc(C(F)(F)F)c2)n1 [TCMDC-132451] | 9.673
CCC(C)c1ccc(NC(=O)c2ccc(S(=O)(=O)Nc3ccc(OC)c(N4CCN(CC5CC5)CC4)c3)cc2)cc1 (stereo not drawn) [TCMDC-136299] | -16.95
O=C(Nc1ccc(OC2CCN(Cc3ccsc3)C2)c(Cl)c1)c1ccc2ncccc2c1 (stereo not drawn) [TCMDC-133951] | -25.76
Cc1cccc2[nH]c(-c3cccc(-c4ccc(NC(=O)C(C)(C)c5ccccn5)cc4)c3)nc12 [TCMDC-137053] | 15.43
COc1cc(OC)c(NC(=O)C2c3ccccc3C(=O)N(CC(C)C)C2c2cccs2)cc1Cl (stereo not drawn) [TCMDC-124760] | 55.1
COc1ccc2nccc([C@@H](O)CN3CCC(NC(=O)Cc4ccc(Br)c5ccccc45)CC3)c2c1 [TCMDC-141168] | -21.28
COc1cc(OC)cc(-c2nn(-c3ccc([N+](=O)[O-])cc3C#N)c(=S)n2CC2CCCO2)c1 (stereo not drawn) [TCMDC-134716] | 96.39
CCOC(=O)CCCc1cc(NC2CCN(C)CC2)nc(Nc2ccc(OC)cc2)n1 [TCMDC-134017] | -45.24
Cc1c(C)c2c(c(C)c1O)CC[C@](C)(C(=O)N1CCC(CCN3CCC(c4c[nH]c5ccccc45)CC3)CC1)O2 [TCMDC-139891] | 102.8
